# D2 antagonist: antagonists of human D2 dopamine receptor. actives 2% (n = 340,000). HEK293 TREx D2 cells, calcium flux, dopamine EC80. AID 485344. P14416. inhibition, % at 10 µM; in the data active = inhibition above about 30%; inactive = below that, where a call was filed; also: 0% is about no effect
# Target sequence (P14416 whole entry, looked up): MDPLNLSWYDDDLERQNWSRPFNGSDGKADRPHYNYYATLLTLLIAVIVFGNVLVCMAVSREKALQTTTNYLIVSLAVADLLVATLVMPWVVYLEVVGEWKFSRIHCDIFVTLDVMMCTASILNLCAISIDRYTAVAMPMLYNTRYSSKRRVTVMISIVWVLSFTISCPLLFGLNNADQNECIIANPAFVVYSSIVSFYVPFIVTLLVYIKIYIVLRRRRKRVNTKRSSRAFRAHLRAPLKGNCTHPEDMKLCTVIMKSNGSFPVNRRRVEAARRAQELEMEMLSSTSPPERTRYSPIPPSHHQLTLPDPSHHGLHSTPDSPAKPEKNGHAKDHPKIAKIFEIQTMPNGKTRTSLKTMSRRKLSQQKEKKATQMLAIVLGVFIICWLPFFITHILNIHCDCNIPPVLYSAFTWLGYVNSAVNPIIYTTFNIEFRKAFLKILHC
#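 Antagonism is scored as inhibition of an EC80 dopamine-evoked calcium signal in a force-coupled, tetracycline-inducible HEK293 T-REx D2 line, with compound present 180 s before agonist.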
# D2 PAM-1: human D2 receptor positive allosteric modulation | DiscoveRx D2 beta-arrestin cells, luminescence, 90 min; 100% = 57 uM dopamine signal | potentiation, % (test concentration not listed) | actives 0.23% (n = 360,000); in the data active = potentiation above about 50%
#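 PathHunter beta-arrestin assay in DiscoveRx D2 cells. Compounds were added with an EC20 of dopamine (50 nM final) for 90 min at 37 deg C. Luminescence was read 1 h after detection reagent, with 57 uM dopamine as the EC100 control.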
# D2 PAM-2: D2 dopamine receptor (human) potentiation; AID 485347; actives 0.34% (n = 340,000); potentiation, % at 10 µM; P14416; HEK293 T-REx D2, calcium flux, EC20 dopamine potentiation;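 active = potentiation over 3 SD above the plate norm, cut at about 30% in these data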; also: 0% is about no effect
#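 Potentiation of an EC20 dopamine calcium response measured kinetically over 180 s, after a preceding 180 s compound-only read flagging agonists. Cells: inducible Hek293 Trex D2 line, 4000/well, cultured overnight at 30 C before dye loading.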
# D2 ag-1: agonists of human D2 dopamine receptor. P14416. HEK293 T-REx D2 cells, calcium flux agonist mode. activation, % at 2 µM. actives 0.53% (n = 340,000);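 active = activation over 3 SD above normal in the single-dose calcium agonist read, cut at about 30% in these data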; also: 0% is about no effect
#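 Agonism scored from kinetic calcium signal (1 read/sec, 180 s) following compound pin transfer, after a 10 s baseline. Cells: HEK293 Trex line expressing inducible D2 receptor coupled to calcium, dye-loaded after overnight culture at 30 C.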
# D2 ag-2: agonists of human D2 dopamine receptor (beta-arrestin). DiscoveRx PathHunter D2 beta-arrestin, luminescence, 90 min; 100% = 57 uM dopamine signal. AID 624465. actives 0.084% (n = 360,000). activation, % (no concentration beside the values); in the data active = activation above about 40%
#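 Agonist mode: compounds alone added to overnight-plated D2 PathHunter cells for 90 min at 37 C, with 57 uM final dopamine (EC100) defining full response. Beta-arrestin recruitment detected by chemiluminescent reagent, read after 1 h at ambient temperature.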
# * hit, by the source's call; / = not tested or not shown. Compounds with a hit are over-represented: about 2.4% of the library has one in this group of screens.
SMILES,D2 antagonist,D2 PAM-1,D2 PAM-2,D2 ag-1,D2 ag-2
Cc1ccc(OCCNC(=O)c2cccc(S(=O)(=O)N3CCN(C)CC3)c2)cc1,18.4,-11.8,-12.3,-0.1,-1.5
O=C(Nc1cccnc1N1CCOCC1)c1cc2ccccc2oc1=O,-10.2,13.2,-4.0,2.0,1.8
COc1ccccc1NC(=O)NCc1ccc2c(c1)OCO2,32.6*,/,-10.7,0.3,/
COc1ccc(-n2c(SCC(=O)NCc3ccccc3)nc3n[nH]c(C)c3c2=N)cc1,/,/,-5.6,1.6,/
CCCc1cc(=O)oc2c3c(cc(OCC(=O)N[C@@H](C)C(=O)O)c12)OC(C)(C)CC3,32.9*,-7.7,14.4,1.1,-4.5
O=C(CN1CCCCC1)N1CCN(c2ccccc2)CC1,22.8,-0.6,-5.9,2.0,-4.6
CCN1CCN(P2(=O)C=C(c3ccccc3)OC(c3ccccc3)=C2)CC1,84.1*,-26.1,-30.1,0.2,2.2
Cc1c(Nc2nc(-c3ccccc3)cs2)c(=O)n(-c2ccccc2)n1C,12.3,-16.5,-2.7,0.1,-0.8
Cc1ccc(CNC(=O)Nc2ccc3c(c2)N(C)C(=O)CS3)cc1,-4.9,-6.2,-7.5,-1.4,-3.6
O=C1CC(N2CCC(c3nc4ccccc4s3)CC2)C(=O)N1 (stereo unspecified),32.8*,-21.0,/,-1.0,-5.8
CCOc1ccc(-c2cc3c(=O)n(Cc4nc(-c5ccc(OC(C)C)cc5)oc4C)ccn3n2)cc1Cl,/,/,16.6,-0.1,/
CCOC(=O)c1ccc(NC2=CC(c3ccc(F)cc3)N(c3ccc(C(=O)OCC)cc3)C2=O)cc1 (stereo unspecified),/,/,1.0,/,/
C/C(=N\NC(=O)c1ccc(Br)cc1)c1cccc(NC(=O)c2cccnc2)c1,32.0*,-2.8,-18.5,-1.9,-0.1
Cc1cccc(CSCCNC(=O)CSCc2ccc([N+](=O)[O-])cc2)c1,-13.7,-21.0,-4.1,-0.1,0.4
Cc1nc2nc(NC(=O)CC(C)C)[nH]n2c(=O)c1Cc1ccccc1,/,/,6.0,-1.3,/
CS(=O)(=O)Cc1ccc(C(=O)NC2CCN(Cc3ccccc3)C2)cc1 (stereo unspecified),26.9,-10.9,-10.9,0.1,1.6
CC(C)(C)OC(=O)N1CCC(c2c(C(=O)NCC3CCN(C4CCCC4)C3)cnn2-c2ccccc2Cl)CC1 (stereo unspecified),46.1*,-8.7,4.7,-0.5,0.4
CC(C)OCCCn1c(=O)c2ccccc2n2c(-c3ccc(F)cc3)nnc12,/,/,1.7,-1.4,/
COc1ccc(NC(=O)c2cccs2)cn1,9.4,-3.6,-6.8,-0.5,-5.2
CC1CC(=O)Nc2ccccc2N1C(=O)COc1cc(Cl)ccc1Cl (stereo unspecified),30.4*,-4.4,-4.3,-0.1,1.8
CCNC(=S)Nc1cc2oc3ccccc3c2cc1OC,-1.9,-15.3,-12.5,0.5,-5.5
O=C1CC(c2nnc(Cc3ccc(F)cc3)o2)CN1c1ccccc1 (stereo unspecified),/,/,11.2,0.7,/
O=C(Cn1nc(C(F)(F)F)c2c1CCCC2)Nc1ccc2c(c1)OCO2,-6.3,-12.4,31.8*,0.5,-3.6
CCOC(=O)C1=C(CNCCc2ccc(Cl)cc2)NC(=O)NC1c1ccc2c(c1)OCO2 (stereo unspecified),4.0,22.2,30.6*,-0.9,-3.9
CN1/C(=C\C(=O)C(F)F)C(C)(C)c2ccccc21,46.7*,-12.1,-3.7,-0.2,1.0
SMILES,D2 antagonist,D2 PAM-1,D2 PAM-2,D2 ag-1,D2 ag-2
O=C(CN(c1ccc(Cl)c(C(F)(F)F)c1)S(=O)(=O)c1ccccc1)N1CCOCC1,34.9*,-8.2,1.4,1.0,-4.0
CCOC(=O)c1c(C)[nH]c(C)c1C(=O)COC(=O)c1ccc(S(=O)(=O)C(F)F)cc1,38.6*,7.7,13.9,-0.2,-0.2
COc1ccccc1NCC(O)COc1ccc(C(C)(C)C)cc1 (stereo unspecified),7.3,0.6,-0.1,-0.1,4.3
COc1ccc(C2=NOC(C(=O)NCc3ccc(F)cc3)C2)cc1OC (stereo unspecified),8.5,-7.7,37.0*,-0.1,1.0
COc1ccc(S(=O)(=O)NC(C)C(=O)N2CCCC2)cc1Cl (stereo unspecified),-2.2,-4.1,5.0,0.7,-0.4
COc1ccc(-c2noc(-c3ccccc3C(=O)NCc3ccco3)n2)cc1OC,-4.8,-12.7,32.2*,-0.2,-2.0
CCCn1c(SCC(=O)Nc2nnc(CC)s2)nnc1-c1ccco1,6.7,29.2,37.5*,0.1,-1.1
CCn1c(SCc2ccccc2C)nc(=O)c2c(C(=O)OC)cc(C3CC3)nc21,/,/,5.9,/,/
COc1ccc(OC)c(NC(=O)Cn2cnc3ccc(S(=O)(=O)N4CCC(C)CC4)cc3c2=O)c1,/,/,-3.8,-0.7,/
Cn1ncnc1SCc1cn2cccnc2n1,4.3,-1.6,7.0,-1.0,-4.8
Cc1ccc(OCCCNCCO)c(Br)c1,39.4*,-28.8,-13.6,0.6,0.1
C[C@H](CO)N1C[C@H](C)[C@@H](CN(C)CC2CCCCC2)Oc2ccc(NC(=O)Cn3cnnn3)cc2C1=O,/,-7.3,/,/,-0.3
COC(=O)Nc1nc2c(C)cccc2s1,37.9*,-13.6,-6.2,0.3,-2.2
COc1ccccc1N1CCN(C2CCCN(C(=O)c3oc(C)cc3C)C2)CC1 (stereo unspecified),46.0*,-41.7,-24.8,-0.7,-5.2
CCOC(=O)Cc1ccc(NC(=O)N2CCSc3ccccc32)cc1,/,/,-8.6,-0.4,/
c1cc2c3c(cccc3c1)NC(c1ccc3c(c1)OCO3)N2,-16.0,3.5,-9.3,2.4,44.4*
CCC1CCc2sc(C(=O)O)cc2C1 (stereo unspecified),-14.7,-3.5,6.8,0.0,-0.9
CN(C)CCNC(=O)c1cc2c(=O)n(C)c3ccccc3c2n1C,8.9,-2.6,32.6*,1.6,1.6
C/C(=C\c1ccccc1)CN1CCN(Cc2ccc(C)o2)C(CCO)C1 (stereo unspecified),28.3,-33.3,-23.4,-0.2,-1.8
Cc1nn(CC(=O)NCc2cccc(F)c2)c(=O)c2c(C)n(-c3ccc(Cl)cc3)nc12,/,/,9.8,-1.2,/
Cc1cnc(C(=O)OCC(=O)NC(C)CCc2ccccc2)cn1 (stereo unspecified),34.1*,-1.1,14.9,-0.3,3.2
CCOc1ccc(NC(=O)NCCN2CCN(c3cccc(C)c3C)CC2)cc1,5.2,-23.3,-34.5,16.7,-5.5
Cc1[nH][nH]c(=O)c1C=NCc1cccnc1,1.6,3.8,3.8,0.6,-1.7
CCn1c(SCC(=O)NCc2ccc3c(c2)OCO3)nnc1-c1c[nH]c2ccccc12,0.3,-9.5,34.3*,-0.6,0.6
N#CCCn1cc(/C=N/N=C2\NC(=O)C(CC(=O)O)S2)c(-c2ccc(F)cc2)n1 (stereo unspecified),35.1*,-6.3,3.3,0.2,-1.9
COc1ccc(/C=C(/NC(=O)c2cccc([N+](=O)[O-])c2)C(=O)O)cc1OC,55.6*,-4.2,-2.6,-0.2,4.1

# High-throughput results from PubChem BioAssay.
